In the supplement of paper PMC11732987, “Enantioselective OTUD7B fragment discovery through chemoproteomics screening and high-throughput optimisation” (Communications Chemistry, 2025):

What was measured:
Test in all cases: log2 ratio of Biotin-Ahx-Ub-VS probe labelling (fragment/DMSO); higher = less target engagement (more negative = stronger competition), active = hit call of the paper (q ≤ 0.05, log2 ratio ≤ -1)
Details in all cases: compound concentration: 200 uM; treatment time: 3 h
USP42 = target: T1, USP42 (UniProt Q9H9J4)
T1 sequence (whole entry): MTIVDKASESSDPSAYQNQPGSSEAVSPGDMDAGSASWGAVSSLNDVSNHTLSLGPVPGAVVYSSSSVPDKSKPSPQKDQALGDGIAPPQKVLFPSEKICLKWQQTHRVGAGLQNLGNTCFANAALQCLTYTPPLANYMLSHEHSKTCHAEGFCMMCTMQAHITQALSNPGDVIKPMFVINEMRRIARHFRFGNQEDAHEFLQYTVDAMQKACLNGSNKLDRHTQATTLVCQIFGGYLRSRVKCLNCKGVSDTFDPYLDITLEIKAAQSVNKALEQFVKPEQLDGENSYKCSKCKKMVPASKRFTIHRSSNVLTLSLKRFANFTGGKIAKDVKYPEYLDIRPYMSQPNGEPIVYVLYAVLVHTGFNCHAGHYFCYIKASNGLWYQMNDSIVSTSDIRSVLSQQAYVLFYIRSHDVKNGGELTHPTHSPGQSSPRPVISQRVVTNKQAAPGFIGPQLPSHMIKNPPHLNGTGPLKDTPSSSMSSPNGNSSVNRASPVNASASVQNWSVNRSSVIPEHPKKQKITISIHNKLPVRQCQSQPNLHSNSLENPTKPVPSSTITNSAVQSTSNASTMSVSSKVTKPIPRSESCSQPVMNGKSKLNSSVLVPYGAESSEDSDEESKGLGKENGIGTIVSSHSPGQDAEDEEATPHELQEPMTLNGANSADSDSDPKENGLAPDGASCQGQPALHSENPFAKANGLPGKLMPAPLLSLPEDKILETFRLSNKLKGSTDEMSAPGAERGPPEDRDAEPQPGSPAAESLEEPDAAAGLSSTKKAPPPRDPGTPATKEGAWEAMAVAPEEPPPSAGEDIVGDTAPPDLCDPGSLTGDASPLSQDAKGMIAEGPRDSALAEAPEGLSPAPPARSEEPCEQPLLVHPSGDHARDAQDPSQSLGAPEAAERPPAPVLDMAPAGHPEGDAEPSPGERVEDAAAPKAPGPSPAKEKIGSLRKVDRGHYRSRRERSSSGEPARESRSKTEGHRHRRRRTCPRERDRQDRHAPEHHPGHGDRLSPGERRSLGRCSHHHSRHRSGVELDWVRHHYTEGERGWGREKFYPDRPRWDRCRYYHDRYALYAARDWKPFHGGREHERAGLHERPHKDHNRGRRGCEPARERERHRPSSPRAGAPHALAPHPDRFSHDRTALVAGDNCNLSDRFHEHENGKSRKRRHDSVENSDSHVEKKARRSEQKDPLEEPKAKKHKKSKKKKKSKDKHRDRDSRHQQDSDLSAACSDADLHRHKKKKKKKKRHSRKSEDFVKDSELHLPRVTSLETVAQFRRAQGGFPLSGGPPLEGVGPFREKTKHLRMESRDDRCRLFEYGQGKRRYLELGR
Procedure, shortened: (§1)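 The table lists average log2 ratios of fragment over vehicle, from an unpaired t-test on global-median-normalised Spectronaut label-free quantities. Proteins with ≥2 unique peptides were used. Samples were HEK293T lysate (495 µg) treated in triplicate with fragment at 200 µM or vehicle for 3 h, then with Biotin-Ahx-Ub-VS (0.5 µM final) for 1 h, with labelled DUBs NeutrAvidin-enriched and run by diaPASEF LC-MS/MS.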

USP46 = USP46 (UniProt P62068)
Sequence of USP46 (P62068 whole entry): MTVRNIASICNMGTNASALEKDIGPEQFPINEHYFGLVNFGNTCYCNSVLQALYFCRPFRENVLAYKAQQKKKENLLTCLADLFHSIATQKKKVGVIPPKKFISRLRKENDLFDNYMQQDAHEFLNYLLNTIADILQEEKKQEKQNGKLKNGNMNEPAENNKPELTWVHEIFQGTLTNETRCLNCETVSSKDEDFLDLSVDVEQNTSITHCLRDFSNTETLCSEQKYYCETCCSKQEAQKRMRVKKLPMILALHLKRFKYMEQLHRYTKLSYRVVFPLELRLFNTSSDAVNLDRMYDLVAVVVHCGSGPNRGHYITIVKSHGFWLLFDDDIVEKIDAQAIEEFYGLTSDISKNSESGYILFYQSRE
Procedure, shortened: as §1

USP47 = target: T2, USP47 (UniProt Q96K76)
T2 sequence (whole entry): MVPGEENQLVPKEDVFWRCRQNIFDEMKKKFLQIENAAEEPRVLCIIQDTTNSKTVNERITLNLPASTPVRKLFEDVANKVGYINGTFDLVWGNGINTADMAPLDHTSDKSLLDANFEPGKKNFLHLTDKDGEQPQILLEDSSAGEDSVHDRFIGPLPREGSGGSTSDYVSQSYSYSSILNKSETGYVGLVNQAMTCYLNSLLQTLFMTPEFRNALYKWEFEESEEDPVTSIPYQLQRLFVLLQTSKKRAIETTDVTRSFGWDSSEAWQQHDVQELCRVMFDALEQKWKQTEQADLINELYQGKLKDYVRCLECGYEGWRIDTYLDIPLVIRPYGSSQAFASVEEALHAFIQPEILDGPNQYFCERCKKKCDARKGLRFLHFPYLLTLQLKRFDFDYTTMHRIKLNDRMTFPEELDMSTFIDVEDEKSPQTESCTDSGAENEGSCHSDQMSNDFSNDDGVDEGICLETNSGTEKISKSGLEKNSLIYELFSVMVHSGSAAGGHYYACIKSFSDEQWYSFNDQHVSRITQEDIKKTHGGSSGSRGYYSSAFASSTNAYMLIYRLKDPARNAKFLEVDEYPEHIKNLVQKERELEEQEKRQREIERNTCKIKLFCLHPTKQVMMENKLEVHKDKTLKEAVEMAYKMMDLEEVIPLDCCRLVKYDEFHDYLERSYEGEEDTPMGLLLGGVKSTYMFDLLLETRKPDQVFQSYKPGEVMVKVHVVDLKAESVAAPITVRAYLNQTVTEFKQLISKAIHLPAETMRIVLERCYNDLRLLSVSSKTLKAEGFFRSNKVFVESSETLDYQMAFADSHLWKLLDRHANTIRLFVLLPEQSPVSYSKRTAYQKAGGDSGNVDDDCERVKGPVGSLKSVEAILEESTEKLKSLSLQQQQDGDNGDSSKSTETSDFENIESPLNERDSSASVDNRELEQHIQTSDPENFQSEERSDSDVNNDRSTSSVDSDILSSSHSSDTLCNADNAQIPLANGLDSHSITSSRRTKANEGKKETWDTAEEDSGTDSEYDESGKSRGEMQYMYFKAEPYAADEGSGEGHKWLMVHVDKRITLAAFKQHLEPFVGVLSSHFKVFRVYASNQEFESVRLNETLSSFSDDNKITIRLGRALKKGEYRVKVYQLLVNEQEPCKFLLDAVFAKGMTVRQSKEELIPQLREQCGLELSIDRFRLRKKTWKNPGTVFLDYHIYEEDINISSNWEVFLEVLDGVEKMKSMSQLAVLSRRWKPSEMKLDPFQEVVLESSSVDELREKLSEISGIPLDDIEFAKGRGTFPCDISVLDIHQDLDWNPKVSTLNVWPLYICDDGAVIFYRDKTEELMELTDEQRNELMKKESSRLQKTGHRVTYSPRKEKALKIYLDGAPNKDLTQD
Procedure, shortened: as §1

USP48 = target: T3, USP48 (UniProt Q86UV5)
T3 sequence (whole entry): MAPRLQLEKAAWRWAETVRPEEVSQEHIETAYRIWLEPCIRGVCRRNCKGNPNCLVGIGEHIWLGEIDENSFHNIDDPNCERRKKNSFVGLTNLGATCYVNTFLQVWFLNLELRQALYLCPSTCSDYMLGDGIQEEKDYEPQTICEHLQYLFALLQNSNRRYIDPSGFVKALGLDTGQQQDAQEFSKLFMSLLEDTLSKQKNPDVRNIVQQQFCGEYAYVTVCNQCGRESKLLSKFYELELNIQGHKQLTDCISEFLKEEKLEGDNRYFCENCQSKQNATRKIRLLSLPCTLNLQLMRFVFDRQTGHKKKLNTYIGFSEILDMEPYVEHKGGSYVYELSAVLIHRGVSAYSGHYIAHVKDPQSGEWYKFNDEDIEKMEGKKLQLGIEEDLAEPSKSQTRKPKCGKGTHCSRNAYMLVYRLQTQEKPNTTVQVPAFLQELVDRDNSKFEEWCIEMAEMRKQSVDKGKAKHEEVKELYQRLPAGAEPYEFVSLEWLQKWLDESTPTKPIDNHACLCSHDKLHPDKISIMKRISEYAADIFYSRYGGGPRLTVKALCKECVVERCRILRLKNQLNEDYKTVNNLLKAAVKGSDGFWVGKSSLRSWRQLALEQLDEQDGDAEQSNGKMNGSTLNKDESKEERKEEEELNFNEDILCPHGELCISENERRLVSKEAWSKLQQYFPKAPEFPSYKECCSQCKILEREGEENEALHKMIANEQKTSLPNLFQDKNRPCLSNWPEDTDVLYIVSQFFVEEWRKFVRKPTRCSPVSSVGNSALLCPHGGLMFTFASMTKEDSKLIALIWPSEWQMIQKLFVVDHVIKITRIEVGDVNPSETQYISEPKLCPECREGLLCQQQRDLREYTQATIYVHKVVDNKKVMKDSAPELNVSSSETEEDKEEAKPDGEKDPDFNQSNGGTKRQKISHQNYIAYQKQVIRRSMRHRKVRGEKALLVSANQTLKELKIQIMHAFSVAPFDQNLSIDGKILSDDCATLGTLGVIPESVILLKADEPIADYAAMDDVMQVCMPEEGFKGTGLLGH
Procedure, shortened: as §1

USP5 = target: T4, USP5 (UniProt P45974)
T4 sequence (whole entry): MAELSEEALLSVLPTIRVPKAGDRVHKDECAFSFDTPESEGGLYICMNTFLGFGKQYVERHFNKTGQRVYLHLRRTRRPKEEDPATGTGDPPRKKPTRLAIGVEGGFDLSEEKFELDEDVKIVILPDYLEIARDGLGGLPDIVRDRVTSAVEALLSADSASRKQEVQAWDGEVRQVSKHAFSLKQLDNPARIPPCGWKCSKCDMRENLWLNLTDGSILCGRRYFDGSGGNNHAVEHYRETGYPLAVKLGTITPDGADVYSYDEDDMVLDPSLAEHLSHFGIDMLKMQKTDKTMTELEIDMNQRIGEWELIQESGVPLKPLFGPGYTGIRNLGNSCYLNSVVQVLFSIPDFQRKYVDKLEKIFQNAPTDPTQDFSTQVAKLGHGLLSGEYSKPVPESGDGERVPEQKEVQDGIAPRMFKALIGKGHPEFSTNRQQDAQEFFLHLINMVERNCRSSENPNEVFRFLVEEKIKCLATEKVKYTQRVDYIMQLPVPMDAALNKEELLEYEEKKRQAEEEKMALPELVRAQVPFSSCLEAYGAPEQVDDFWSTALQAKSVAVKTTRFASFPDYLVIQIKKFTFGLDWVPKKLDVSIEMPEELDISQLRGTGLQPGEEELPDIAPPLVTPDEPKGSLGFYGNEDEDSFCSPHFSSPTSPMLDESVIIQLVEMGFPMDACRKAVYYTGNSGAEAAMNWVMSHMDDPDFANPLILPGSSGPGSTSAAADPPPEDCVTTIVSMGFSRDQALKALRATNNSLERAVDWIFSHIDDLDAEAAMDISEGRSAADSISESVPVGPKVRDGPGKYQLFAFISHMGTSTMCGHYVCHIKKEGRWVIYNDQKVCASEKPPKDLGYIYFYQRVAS
Procedure, shortened: as §1

USP54 = USP54 (UniProt Q70EL1)
Sequence of USP54 (Q70EL1 whole entry): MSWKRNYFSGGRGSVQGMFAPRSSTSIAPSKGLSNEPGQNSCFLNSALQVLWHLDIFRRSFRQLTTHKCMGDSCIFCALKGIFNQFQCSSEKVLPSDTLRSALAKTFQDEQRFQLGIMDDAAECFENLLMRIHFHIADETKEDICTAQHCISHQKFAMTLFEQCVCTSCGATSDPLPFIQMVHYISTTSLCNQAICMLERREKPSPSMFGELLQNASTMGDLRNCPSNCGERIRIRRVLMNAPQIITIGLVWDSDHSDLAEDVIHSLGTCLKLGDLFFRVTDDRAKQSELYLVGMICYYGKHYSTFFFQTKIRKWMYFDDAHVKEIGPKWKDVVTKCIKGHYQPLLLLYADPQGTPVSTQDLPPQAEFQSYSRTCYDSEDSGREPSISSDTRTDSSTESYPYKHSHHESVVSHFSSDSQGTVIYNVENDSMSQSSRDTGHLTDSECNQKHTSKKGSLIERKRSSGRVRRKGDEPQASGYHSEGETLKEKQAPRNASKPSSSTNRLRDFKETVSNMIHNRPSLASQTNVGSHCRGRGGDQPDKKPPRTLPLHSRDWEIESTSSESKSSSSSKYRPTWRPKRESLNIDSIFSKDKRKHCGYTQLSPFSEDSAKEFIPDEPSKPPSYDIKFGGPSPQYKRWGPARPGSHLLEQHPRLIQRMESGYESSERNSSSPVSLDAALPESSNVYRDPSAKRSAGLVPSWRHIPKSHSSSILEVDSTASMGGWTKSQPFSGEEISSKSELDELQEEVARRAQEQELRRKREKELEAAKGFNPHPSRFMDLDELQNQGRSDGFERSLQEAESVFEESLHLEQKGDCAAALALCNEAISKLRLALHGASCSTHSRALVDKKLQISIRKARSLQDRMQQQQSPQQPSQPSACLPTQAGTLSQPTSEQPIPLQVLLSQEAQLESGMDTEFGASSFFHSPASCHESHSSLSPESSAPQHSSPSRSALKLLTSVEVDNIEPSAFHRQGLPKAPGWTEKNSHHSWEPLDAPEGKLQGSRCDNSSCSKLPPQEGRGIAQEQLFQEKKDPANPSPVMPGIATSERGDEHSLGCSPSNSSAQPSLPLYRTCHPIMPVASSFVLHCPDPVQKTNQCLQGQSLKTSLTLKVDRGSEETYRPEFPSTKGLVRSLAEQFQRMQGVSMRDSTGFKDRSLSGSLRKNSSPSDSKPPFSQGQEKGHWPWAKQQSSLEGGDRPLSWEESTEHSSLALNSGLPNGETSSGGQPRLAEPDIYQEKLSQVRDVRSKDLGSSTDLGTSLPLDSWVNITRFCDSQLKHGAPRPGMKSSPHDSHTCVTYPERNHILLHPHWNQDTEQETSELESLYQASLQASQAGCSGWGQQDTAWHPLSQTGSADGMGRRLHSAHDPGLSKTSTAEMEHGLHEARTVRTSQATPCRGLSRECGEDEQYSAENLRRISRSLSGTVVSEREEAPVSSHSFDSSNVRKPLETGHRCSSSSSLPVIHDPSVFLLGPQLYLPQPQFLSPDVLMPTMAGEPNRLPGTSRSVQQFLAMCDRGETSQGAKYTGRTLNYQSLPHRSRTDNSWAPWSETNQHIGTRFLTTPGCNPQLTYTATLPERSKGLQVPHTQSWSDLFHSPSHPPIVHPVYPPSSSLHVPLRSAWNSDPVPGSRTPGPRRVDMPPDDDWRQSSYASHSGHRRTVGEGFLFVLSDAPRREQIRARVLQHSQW
Procedure, shortened: as §1

USP7 = USP7 (UniProt Q93009)
Procedure, shortened: as §1

USP8 = target: T5, USP8 (UniProt P40818)
T5 sequence (whole entry): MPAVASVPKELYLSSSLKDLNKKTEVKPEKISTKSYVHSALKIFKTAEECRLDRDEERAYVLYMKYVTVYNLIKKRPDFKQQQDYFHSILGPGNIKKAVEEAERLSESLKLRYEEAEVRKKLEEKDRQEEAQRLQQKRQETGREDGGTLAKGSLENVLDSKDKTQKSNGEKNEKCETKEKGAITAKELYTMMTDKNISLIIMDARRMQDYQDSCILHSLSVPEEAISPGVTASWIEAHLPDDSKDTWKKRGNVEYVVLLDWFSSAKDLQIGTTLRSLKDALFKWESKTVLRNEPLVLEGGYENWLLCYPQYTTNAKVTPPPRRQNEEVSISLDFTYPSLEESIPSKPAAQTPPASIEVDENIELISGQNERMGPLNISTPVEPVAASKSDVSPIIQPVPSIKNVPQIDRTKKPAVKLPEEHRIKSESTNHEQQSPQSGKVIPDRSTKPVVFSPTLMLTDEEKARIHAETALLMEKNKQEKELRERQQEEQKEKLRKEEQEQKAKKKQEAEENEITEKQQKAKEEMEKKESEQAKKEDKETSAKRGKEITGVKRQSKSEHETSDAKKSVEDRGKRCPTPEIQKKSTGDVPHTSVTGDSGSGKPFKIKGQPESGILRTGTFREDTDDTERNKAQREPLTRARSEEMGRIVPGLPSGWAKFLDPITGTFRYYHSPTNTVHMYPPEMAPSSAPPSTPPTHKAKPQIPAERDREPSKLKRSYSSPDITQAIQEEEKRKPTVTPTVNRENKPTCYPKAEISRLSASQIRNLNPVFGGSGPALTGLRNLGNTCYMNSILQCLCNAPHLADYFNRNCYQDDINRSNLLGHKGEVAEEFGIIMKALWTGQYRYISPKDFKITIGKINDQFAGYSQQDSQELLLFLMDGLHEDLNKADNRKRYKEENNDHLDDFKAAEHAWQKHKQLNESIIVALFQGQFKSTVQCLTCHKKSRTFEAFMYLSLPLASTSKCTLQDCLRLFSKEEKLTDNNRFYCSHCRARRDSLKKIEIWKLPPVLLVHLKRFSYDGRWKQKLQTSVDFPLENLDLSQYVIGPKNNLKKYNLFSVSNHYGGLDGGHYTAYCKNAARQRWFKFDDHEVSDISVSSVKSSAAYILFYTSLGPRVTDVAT
Procedure, shortened: as §1

USP9X = USP9X (UniProt Q93008)
Sequence of USP9X (Q93008 whole entry): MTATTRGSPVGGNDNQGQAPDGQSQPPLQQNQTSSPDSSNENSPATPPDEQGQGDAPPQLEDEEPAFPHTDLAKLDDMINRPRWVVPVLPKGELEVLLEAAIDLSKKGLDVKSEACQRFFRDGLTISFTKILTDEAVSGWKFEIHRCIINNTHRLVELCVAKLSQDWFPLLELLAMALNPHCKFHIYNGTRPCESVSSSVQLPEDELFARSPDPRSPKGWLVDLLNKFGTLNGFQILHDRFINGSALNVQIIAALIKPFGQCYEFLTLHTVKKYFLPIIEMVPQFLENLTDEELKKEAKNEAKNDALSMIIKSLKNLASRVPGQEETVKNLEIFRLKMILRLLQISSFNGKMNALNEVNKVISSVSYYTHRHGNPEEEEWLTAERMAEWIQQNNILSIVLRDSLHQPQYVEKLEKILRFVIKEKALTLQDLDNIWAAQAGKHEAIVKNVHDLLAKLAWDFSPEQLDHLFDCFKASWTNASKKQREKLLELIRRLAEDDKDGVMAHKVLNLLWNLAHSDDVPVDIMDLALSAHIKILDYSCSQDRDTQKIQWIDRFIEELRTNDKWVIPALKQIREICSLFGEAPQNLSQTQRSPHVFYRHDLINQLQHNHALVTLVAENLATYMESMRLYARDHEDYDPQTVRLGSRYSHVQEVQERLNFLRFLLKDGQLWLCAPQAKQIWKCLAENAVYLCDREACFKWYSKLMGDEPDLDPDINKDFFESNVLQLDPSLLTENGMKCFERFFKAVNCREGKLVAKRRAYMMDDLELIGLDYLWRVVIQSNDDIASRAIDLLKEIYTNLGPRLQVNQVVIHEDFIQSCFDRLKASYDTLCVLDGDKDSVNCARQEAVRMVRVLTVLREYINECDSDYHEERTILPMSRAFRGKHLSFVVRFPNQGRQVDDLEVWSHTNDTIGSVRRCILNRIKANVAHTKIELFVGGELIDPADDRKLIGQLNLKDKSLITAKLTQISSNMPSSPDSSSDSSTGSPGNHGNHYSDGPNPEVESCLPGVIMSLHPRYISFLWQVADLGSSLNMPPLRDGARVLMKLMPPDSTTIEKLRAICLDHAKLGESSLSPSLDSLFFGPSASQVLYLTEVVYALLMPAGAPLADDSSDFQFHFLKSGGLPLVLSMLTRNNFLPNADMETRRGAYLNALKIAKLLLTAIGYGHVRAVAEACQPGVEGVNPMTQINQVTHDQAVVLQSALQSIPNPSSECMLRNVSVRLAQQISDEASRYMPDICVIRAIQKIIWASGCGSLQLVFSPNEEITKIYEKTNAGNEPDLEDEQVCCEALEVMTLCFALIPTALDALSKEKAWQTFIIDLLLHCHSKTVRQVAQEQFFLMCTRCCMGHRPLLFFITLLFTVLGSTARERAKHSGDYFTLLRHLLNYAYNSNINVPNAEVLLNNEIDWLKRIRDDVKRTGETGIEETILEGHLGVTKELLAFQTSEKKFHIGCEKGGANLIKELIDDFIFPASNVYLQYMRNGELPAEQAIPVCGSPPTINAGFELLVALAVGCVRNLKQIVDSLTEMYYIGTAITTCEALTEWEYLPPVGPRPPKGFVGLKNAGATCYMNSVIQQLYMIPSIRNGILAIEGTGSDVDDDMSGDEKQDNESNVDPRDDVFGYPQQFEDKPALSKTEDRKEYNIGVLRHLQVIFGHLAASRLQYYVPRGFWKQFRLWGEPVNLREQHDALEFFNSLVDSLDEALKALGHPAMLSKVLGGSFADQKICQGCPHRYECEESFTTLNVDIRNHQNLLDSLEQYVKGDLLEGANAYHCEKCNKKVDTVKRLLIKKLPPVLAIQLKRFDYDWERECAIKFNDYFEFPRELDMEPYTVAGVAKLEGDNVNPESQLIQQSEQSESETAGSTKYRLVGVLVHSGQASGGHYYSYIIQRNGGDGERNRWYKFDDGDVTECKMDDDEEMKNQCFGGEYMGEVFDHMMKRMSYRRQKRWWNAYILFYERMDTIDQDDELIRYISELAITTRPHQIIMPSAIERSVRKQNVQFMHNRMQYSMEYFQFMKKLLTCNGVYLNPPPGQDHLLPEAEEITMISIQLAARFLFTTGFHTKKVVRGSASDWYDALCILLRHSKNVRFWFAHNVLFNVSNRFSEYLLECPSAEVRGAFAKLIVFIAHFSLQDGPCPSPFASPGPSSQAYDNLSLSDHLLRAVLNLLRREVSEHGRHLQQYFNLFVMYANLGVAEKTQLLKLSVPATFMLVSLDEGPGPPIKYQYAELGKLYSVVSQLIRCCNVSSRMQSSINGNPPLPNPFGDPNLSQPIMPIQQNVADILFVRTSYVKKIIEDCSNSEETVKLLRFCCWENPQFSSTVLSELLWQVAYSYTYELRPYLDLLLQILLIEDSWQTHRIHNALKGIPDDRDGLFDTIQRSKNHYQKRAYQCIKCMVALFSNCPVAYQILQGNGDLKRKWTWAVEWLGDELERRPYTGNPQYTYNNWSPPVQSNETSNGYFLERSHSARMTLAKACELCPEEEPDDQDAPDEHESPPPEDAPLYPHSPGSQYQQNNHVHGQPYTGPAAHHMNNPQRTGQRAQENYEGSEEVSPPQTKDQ
Procedure, shortened: as §1

UniProt O00487 = target: UniProt O00487
Sequence of UniProt O00487 (O00487 whole entry): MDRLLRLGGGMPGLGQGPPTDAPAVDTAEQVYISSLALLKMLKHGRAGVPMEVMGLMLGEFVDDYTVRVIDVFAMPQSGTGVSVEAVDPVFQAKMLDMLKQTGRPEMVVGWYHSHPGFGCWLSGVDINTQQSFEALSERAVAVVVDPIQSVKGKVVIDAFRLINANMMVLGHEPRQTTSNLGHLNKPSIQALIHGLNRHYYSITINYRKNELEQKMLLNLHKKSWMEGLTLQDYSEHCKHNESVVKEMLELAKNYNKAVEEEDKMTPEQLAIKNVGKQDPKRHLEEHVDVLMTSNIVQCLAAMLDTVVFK
Procedure, shortened: as §1

Measured: log2 ratio of Biotin-Ahx-Ub-VS probe labelling

O=C(CCl)Nc1cc2c(cc1Cl)OCCCO2
inactive: USP42 0.621 | USP46 0.0317 | USP47 -0.676 | USP48 -0.438 | USP5 0.232 | USP54 -0.0568 | USP7 -0.0845 | USP8 -0.029 | USP9X 0.118 | UniProt O00487 -0.147
